This is a sample that favours compounds with a hit; in the whole collection about 2.9% have one here.
SNCA expr inh: SNCA gene expression inhibition; HEK-293 SNCA-luciferase knock-in, luminescence, 24 h; Potency, µM (highest dose often 57.2 µM), for inactives: at the top dose activity change, negative = inhibition, most hits filed as inhibitors; 0.17% of 140,000 active; AID 1671194;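 further: potency means the concentration at half of the fitted maximal effect; plate controls were DMSO cells for no effect and cell-free wells for full effect; nearly all actives have a fitted effect of over 45% in size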
KDM5B inh: inhibitors of human KDM5B histone demethylase. Q9UGL1. KDM5B demethylase, FDH-coupled NADH fluorescence (FDH is formaldehyde dehydrogenase). Potency, µM (doses to about 57.7 µM), usual class: inhibitors. 2.6% of 220,000 active. AID 1347165; further: potency means the concentration at half of the fitted maximal effect; 0% is about no effect; nearly all actives have a fitted effect of over 70% in size
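Measured: NADH fluorescence change, 30 min, RT. System: KDM5BΔAP 200 nM final, H3K4me3 peptide, α-KG, Fe(II), ascorbate, NAD⁺ plus FDH, pH 7.5 HEPES. Compounds: titrated, 10 min pre-incubation with enzyme.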
IP6K1 inhibitor: blocks human inositol hexakisphosphate kinase 1; Q92551; IP6K1 kinase, ADP-Glo luminescence, 2 h; hits give low values; activity change, % (series mostly up to about 58 µM); 0.81% of 140,000 active; in the data active means activity change below about -25%; further: on the % scale 0 is the no-effect control and ±100 the full control effect
Target sequence (Q92551 whole entry, looked up): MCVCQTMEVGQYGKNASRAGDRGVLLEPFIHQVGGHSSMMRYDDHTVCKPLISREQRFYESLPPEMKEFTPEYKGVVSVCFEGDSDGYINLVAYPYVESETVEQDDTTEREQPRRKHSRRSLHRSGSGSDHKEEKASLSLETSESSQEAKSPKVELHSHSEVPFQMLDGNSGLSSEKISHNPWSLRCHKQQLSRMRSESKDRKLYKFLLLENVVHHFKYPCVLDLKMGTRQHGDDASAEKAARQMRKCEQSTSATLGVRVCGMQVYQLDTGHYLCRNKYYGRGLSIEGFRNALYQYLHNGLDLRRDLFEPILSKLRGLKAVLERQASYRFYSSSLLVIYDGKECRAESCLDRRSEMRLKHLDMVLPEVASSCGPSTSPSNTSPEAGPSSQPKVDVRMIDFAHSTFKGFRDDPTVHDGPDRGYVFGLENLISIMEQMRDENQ
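ADP-Glo luminescence measures ADP made by human IP6K1 during a 2 h RT reaction with ATP/IP6 (mix at 1.3 mM/130 uM); top library doses 57.5 and 19.1 uM final.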
SNCA viab count: counter-screen for SNCA expression inhibitors: cell viability; Potency, µM (series often up to 57.1 µM), for the others: at the highest dose activity change, negative = cytotoxicity, actives largely listed as cytotoxic; 0.12% of 150,000 active; HEK-293-SNCA-luc viability, GF-AFC fluorescence, 24 h;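 further: potency means the concentration at half of the fitted maximal effect; 0% = DMSO-treated cells and -100% = medium-only wells without cells; nearly all actives have a fitted effect of over 30% in size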
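Cytotoxicity counterscreen: after 24 h compound treatment of genome-edited SNCA-luciferase HEK-293 cells, live-cell protease substrate GF-AFC read by fluorescence after 30 min; activity scaled between DMSO (0%) and medium-only (-100%), curves Hill-fitted.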
IP6K1 conf: human IP6K1 inhibition, confirmatory; recombinant IP6K1 kinase, ADP-Glo luminescence, 2 h; shares compounds with IP6K1 inhibitor; AID 1645852; Potency, µM (doses to about 49 µM), inactives show at the top dose activity change, negative = inhibition, most hits filed as inhibitors; 13% of 1,200 active; further: potency means the concentration at half of the fitted maximal effect; on the % scale 0 is the no-effect control and ±100 the full control effect; nearly all actives have a fitted effect of over 65% in size
An asterisk follows results filed as active; i = inactive; ? = inconclusive; · = no result given; ! = repeats disagree; [ ] = another dose, or the depositor's remark. Unless noted, the call rests on the fitted dose curve; in most records, active means well fitted curve in the direction sought with a large enough effect; inconclusive means small, poorly fitted or top-dose-only effect, or another doubt; inactive means no such curve, though single readings can be large; an effect the other way counts as inactive or inconclusive.

SMILES	SNCA expr inh	KDM5B inh	IP6K1 inhibitor	SNCA viab count	IP6K1 conf
O=C(NCC1(N2CCOCC2)CCCCC1)C1CCN(C(=O)c2ccc(F)cc2F)CC1	·	i	·	·	·
COC(=O)c1ccccc1NC(=O)c1sc2nc(C)cc(C)c2c1NC(=O)c1ccccc1OC	-21.2%	?	-29.9*	7.8%	8.4%
Cc1ccc2oc(=O)c(S(=O)(=O)c3ccc(F)cc3)cc2c1	-1.1%	?	-4.0	?	·
CN1C(C)(C)CCCC1(C)C	9.0%[25.6 µM]	·	-34.8*	30.1%[23.9 µM]	-2.3%
O=C(NCCCN1CCCCCC1)c1ccc2c(c1)sc1nc(-c3ccccc3)cn12	-35.3%	?	-50.3*	?	?
Cc1cc(C)cc(Nc2nc(-c3cccnc3)nc3ccccc23)c1	·	i	·	·	·
CN[C@@H](CC(C)C)c1nc(-c2cccnn2)no1	-15.4%	i	-8.6	-8.3%	·
Brc1ccc(CN2CCC(c3nc4ccncc4[nH]3)C2)cc1 (centres undefined)	-22.4%	?	-51.7*!	2.0%	?
COc1ccc(-c2ccc3ncc4c(c3c2)n(-c2ccc(N3CCNCC3)c(C(F)(F)F)c2)c(=O)n4C)cn1	?	·	-15.2	30.4µM*!	-28.3%
COc1ccccc1-c1cnc(Nc2ccc3c(c2)OCCO3)c2c1CCO2	128.1%[87.6 µM]	35.5µM*	-25.7*	-12.7%[87.6 µM]	-17.4%
O=C(NCc1ccc(Cl)cc1)c1ccc2c(c1)NC(=O)C(CS(=O)(=O)Cc1ccc(F)cc1Cl)N2 (centres undefined)	-4.5%	?	-7.5	-11.1%	·
Cc1ncc(CC(=O)NCc2ccc3[nH]c(-c4ccccc4F)c(C)c3c2)c(=O)[nH]1	85.1%	?	-5.3	4.0%	·
Cc1ccc(C(=O)NC2CCN(c3cc(-c4ccc(F)cc4)[nH]n3)CC2)cc1C	30.1%	i	16.9	2.3%	·
O=C(NCc1cccnc1)c1cc(-c2ccccc2F)cc2c1OCCN2Cc1cccnc1	-5.5%	28.2µM*	-27.7*	?	?
Cc1cccc(NC(=O)CCS(=O)(=O)c2ccc3c(c2)CCN3C(=O)C2CC2)c1	·	i	·	·	·
Cn1nc(C2CC2)cc1NC(=O)c1ccc(Cl)cc1	46.7%[87.6 µM]	·	4.2	-20.2%[87.6 µM]	·
COc1ccc(OCC(=O)NCc2ccc3c(c2)CCN3C(=O)c2ccc(F)cc2)cc1	-4.1%	?	-35.9*	20.4%	-9.1%
CCc1ccc(C(=O)Nc2cc(CN3CCN(C)CC3)cc(C(F)(F)F)c2)cc1C#Cc1cnc2ccnn2c1	24.1µM*	·	-39.4*	?	?
CC1(C)Cc2c(sc(NC(=S)NC(=O)c3ccccc3)c2C(=O)O)CO1	0.6%	·	·	10.6%	·
COCC(=O)N1CCC(O)(c2ccccc2)[C@H](N2CCCC2)C1 (some centres undefined)	-10.7%	?	24.9	-2.2%	·
CC(C)c1nc2ccc(C(=O)NCCCN3CCN(c4cccc(Cl)c4)CC3)cc2o1	56.5%	?	-34.0*	-13.1%	?
CCOc1ccc(C2C(C(=O)OC)=C(C)NC3=C2C(=O)c2ccccc23)cc1OC (centres undefined)	38.5%	?	-27.0*	?	?
Cc1ccccc1Cn1cc(CCC(=O)NCc2cccc(Br)c2)c2ccccc21	-18.4%	?	-29.4*	?	10.2%
CN(C)C(=O)Cc1c[nH]c2ncc(-c3cccnc3)cc12	-23.7%[87.6 µM]	i	-0.3	9.8%[87.6 µM]	·
CCCCCn1c(CCCNC(=O)c2ccc(Cl)cc2)nc2ccccc21	-16.5%	i	-39.4*	-5.9%	-7.9%
SMILES	SNCA expr inh	KDM5B inh	IP6K1 inhibitor	SNCA viab count	IP6K1 conf
Cc1ccc(C(=O)Oc2cc(-c3ccc4c(c3)OCO4)cc(=O)c3c(C)oc(C)c23)cc1	?	?	-53.9*	?	?
CN1CCN(C(=O)N2Cc3ccccc3OC3(CCN(C(=O)N(C)C)CC3)C2)CC1	-15.6%	i	17.4	1.4%	·
COc1ccc(NC(C)=O)cc1NC1CCOC1=O (centres undefined)	·	i	·	·	·
O=C(NC1CCCC1)N1CCN(C(=O)c2cccc(-c3ccccn3)c2)CC1	4.3%	·	-9.0	9.3%[12.5 µM]	·
CCOC(=O)c1cn(Cc2ccc(C)cc2)c2cc(F)ccc2c1=O	·	i	·	·	·
CCCCNC(=O)CN1CCN(c2ncc(NC(=O)c3ccc(Cl)cc3)cc2C(=O)O)CC1	27.8%	?	-58.5*	12.5%	?
N#Cc1cccc(N2CCC(Oc3ccc(Cl)cc3)(C(=O)O)CC2)n1	13.9%	?	3.3	4.0%	·
COc1ccc(C(CC(=O)N(C)C)c2ccccc2)cc1 (centres undefined)	-26.2%	i	15.2	-2.1%	·
CC(C)(C)NC(=S)NNC(=O)c1cccc(Br)c1	·	i	·	·	·
Cc1cc(Nc2nc(-c3ccccc3)nc3ccccc23)n[nH]1	·	·	-26.2*	-19.8%	?
CC1(CNc2ccccc2)COc2ccc(C(=O)NCc3cccs3)cc2N1 (centres undefined)	?	?	-2.9	-7.8%[87.6 µM]	·
Cc1nn(CC(=O)Nc2ccc(N3CCCC3)cc2)c(=O)c2ccccc12	·	i	·	·	·
O=C1N(Cc2ccccn2)C[C@H]2CN(Cc3ccc(C(F)(F)F)cc3)CCN12	?	i	-13.9	-4.6%[87.6 µM]	·
COc1ccc2nc(SCC(O)c3cccc(Br)c3)[nH]c2c1 (centres undefined)	11.1%	?	-44.0*	-2.7%	-18.8%
COCCOC1CCN(C(C(=O)O)c2ccc3c(c2)OCO3)CC1 (centres undefined)	2.1%	i	-1.8	9.5%	·
O=C(CCc1ccccc1)NCC1CCCO1 (centres undefined)	·	i	·	·	·
Cc1noc2c(-c3cccnc3NC3CCC(O)CC3)cc(-c3ccccc3)nc12 (centres undefined)	-12.8%[87.6 µM]	?	-7.2	3.1%[87.6 µM]	·
O=C(Nc1nnc(N2CCCCCC2)s1)Nc1cc(F)ccc1F	12.4%	i	-29.3*	7.8%	-10.0%
Cc1ccc(NC(=O)c2nc(S(C)(=O)=O)ncc2N(Cc2ccco2)Cc2cccs2)cc1C	4.4%	i	-13.9	?	·
O=C(O)CCn1cnc2onc(-c3ccccc3Cl)c2c1=O	1.1%	?	-41.9*	18.1%	-12.2%
O=C(NC1CC1)C(Cl)c1ccccc1 (centres undefined)	·	i	·	·	·
CCOC(=O)N1CCN(Cc2nc3cc(NC(=O)C(C)C)ccc3n2C(C)C)CC1	-23.2%	i	-35.9*	-10.4%	6.1%
NC(=O)c1ccc(Nc2cnc3ccc(-c4ccccc4)nn23)cc1	61.3%[87.6 µM]	i	-29.4*	9.5%[87.6 µM]	-21.6%
Cc1ccnc2nc(NC(=O)c3ccccc3Cl)nn12	75.5%	?	-25.0*	-3.9%	-2.1%
O=C(c1ccc2c(c1)OCO2)N1CCC2(CC1)N=C(c1ccc(Cl)cc1)NO2	16.4%	31.6µM*	2.2	22.5%	·
Cc1noc(C)c1-c1cc2c(c(-c3cccc(CO)c3)c1)C(=O)N(C)C2	64.2%[87.6 µM]	i	15.5	-12.0%[87.6 µM]	·
